Inconclusive results are not listed. Where a call stands in place of a potency, no number is given. Calls of active or inactive are those of the source. Calls come from the whole dose curve; as a rule, active = well fitted curve in the direction sought with a large enough effect in the repeat runs; inconclusive = weak or mixed curves; inactive = no such curve, though single readings can be large; an effect the other way counts as inactive or inconclusive.
Assay: qHTS assay to identify small molecule agonists of the sonic hedgehog signaling (Shh) pathway - cell viability counter screen (AID 1259366); note: nearly all actives have a fitted effect of over 50% in size
Conditions: NIH/3T3 Gli1-Luc viability, CellTiter-Fluor, 24 h; series mostly up to 92.4 µM
In short: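 Viability measured fluorometrically (CellTiter-Fluor, 1hr, 37C) in 3T3 Gli1-Luc reporter cells after 23hr compound exposure within a 24hr incubation at 37C/5% CO2.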
With CCCC(=O)OCc1ccccc1 the Potency was “inactive”. For CC[C@H](NC(C)C)[C@H](O)c1ccc(O)c2[nH]c(=O)ccc12, the Potency was “inactive”. For O=C(O)c1ccncc1, the Potency was “inactive”. For COc1cc(CNC(=O)CCCC/C=C/C(C)C)ccc1O, the Potency was “inactive”. With C[C@H]1C[C@H]2[C@@H]3CCC4=CC(=O)C=C[C@]4(C)[C@@]3(F)[C@@H](O)C[C@]2(C)[C@@]1(O)C(=O)COP(=O)(O)O the Potency was “inactive”. With CNc1ccccc1 the Potency was “inactive”. For C=Cc1ccc(C=C)cc1, the Potency was “inactive”. With O=C1OC(=O)C2CC=CCC12 (stereo not given) the Potency was “inactive”. With CC1(C)C(=O)NC(=O)N1CO the Potency was “inactive”. In the case of Nc1ccc(C(=O)Oc2ccccc2)c(O)c1, the Potency was “inactive”. With COC(=O)/C=C/C(C)=C\C=C\C(C)=C\C=C\C=C(C)\C=C\C=C(C)\C=C\C(=O)O the Potency was “inactive”. In the case of C/C(=C(\CCO)SS/C(CCO)=C(\C)N(C=O)Cc1cnc(C)nc1N)N(C=O)Cc1cnc(C)nc1N, the Potency was “inactive”. In the case of O=[N+]([O-])c1cccc(I)c1, the Potency was “inactive”. For CC(=O)Nc1ccccc1O, the Potency was “inactive”. In the case of CC1(COc2ccc(CC3SC(=O)NC3=O)cc2)CCCCC1 (stereo not given), the Potency was “inactive”. For CC(=O)c1ccc(Cl)c(Cl)c1Cl, the Potency was “inactive”. For CC(=O)Oc1cccc2c1C(=O)c1c(OC(C)=O)cc(C(=O)O)cc1C2=O, the Potency was “inactive”. With CO[C@@H]1COCC[C@@H]1N[C@@H]1CC[C@@](C(=O)N2CCc3ncc(C(F)(F)F)cc3C2)(C(C)C)C1 the Potency was “inactive”. With N#CCCCC(C#N)CCC#N (stereo not given) the Potency was “inactive”. With CCC(C)C1N=C(C)C(C)S1 (stereo not given) the Potency was “inactive”. With Cc1cc(C)n(CO)n1 the Potency was “inactive”. For CCOc1ccccc1O, the Potency was “inactive”. For CCC1=C(C)CN(C(=O)NCCc2ccc(S(=O)(=O)NC(=O)NC3CCC(C)CC3)cc2)C1=O (stereo not given), the Potency was “inactive”. With CC(C)=CCC[C@H](C)CCO the Potency was “inactive”. With Cc1ccc(NC=O)c(C)c1 the Potency was “inactive”. In the case of [O-][n+]1ccc(Cl)cc1, the Potency was “inactive”.

Assay: qHTS assay to identify small molecule antagonists of the sonic hedgehog signaling (Shh) pathway - cell viability counter screen (AID 1259367); note: nearly all actives have a fitted effect of over 55% in size
Conditions: NIH/3T3 Gli1-Luc viability, CellTiter-Fluor, 24 h; series mostly up to 92.4 µM
In short: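 Conditioned medium drove Shh signaling in 3T3 Gli1-Luc cells exposed to compounds at 37C and 5% CO2. Viability was determined from CellTiter-Fluor fluorescence, with reagent incubated 1 hr after 23 hr of treatment.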
In the case of CCCC(=O)OCc1ccccc1, the Potency was “inactive”. With CCCCCCCCC(=O)OCC(C)OC(=O)CCCCCCCC (stereo not given) the Potency was “inactive”. With CC[C@H](NC(C)C)[C@H](O)c1ccc(O)c2[nH]c(=O)ccc12 the Potency was “inactive”. In the case of O=C(O)c1ccncc1, the Potency was “inactive”. With COc1cc(CNC(=O)CCCC/C=C/C(C)C)ccc1O the Potency was “inactive”. For C[C@H]1C[C@H]2[C@@H]3CCC4=CC(=O)C=C[C@]4(C)[C@@]3(F)[C@@H](O)C[C@]2(C)[C@@]1(O)C(=O)COP(=O)(O)O, the Potency was “inactive”. For CC(C)(C)N, the Potency was “inactive”. With CNc1ccccc1 the Potency was “inactive”. With C=Cc1ccc(C=C)cc1 the Potency was “inactive”. For C/C=C1\[C@H]2C=C(C)C[C@]1(N)c1ccc(=O)[nH]c1C2, the Potency was “inactive”. With O=C1OC(=O)C2CC=CCC12 (stereo not given) the Potency was “inactive”. For CC1(C)C(=O)NC(=O)N1CO, the Potency was “inactive”. For Nc1ccc(C(=O)Oc2ccccc2)c(O)c1, the Potency was “inactive”. For COC(=O)/C=C/C(C)=C\C=C\C(C)=C\C=C\C=C(C)\C=C\C=C(C)\C=C\C(=O)O, the Potency was “inactive”. With C/C(=C(\CCO)SS/C(CCO)=C(\C)N(C=O)Cc1cnc(C)nc1N)N(C=O)Cc1cnc(C)nc1N the Potency was “inactive”. For O=[N+]([O-])c1cccc(I)c1, the Potency was “inactive”. For CC(=O)Nc1ccccc1O, the Potency was “inactive”. In the case of CC1(COc2ccc(CC3SC(=O)NC3=O)cc2)CCCCC1 (stereo not given), the Potency was “inactive”. In the case of CC(=O)c1ccc(Cl)c(Cl)c1Cl, the Potency was “inactive”. In the case of CC(=O)Oc1cccc2c1C(=O)c1c(OC(C)=O)cc(C(=O)O)cc1C2=O, the Potency was “inactive”. With CO[C@@H]1COCC[C@@H]1N[C@@H]1CC[C@@](C(=O)N2CCc3ncc(C(F)(F)F)cc3C2)(C(C)C)C1 the Potency was “inactive”. For O=C(NC1CCN(CCc2c[nH]c3ccccc23)CC1)c1ccccc1, the Potency was “inactive”. For N#CCCCC(C#N)CCC#N (stereo not given), the Potency was “inactive”. With CCC(C)C1N=C(C)C(C)S1 (stereo not given) the Potency was “inactive”. For Cc1cc(C)n(CO)n1, the Potency was “inactive”. With CCOc1ccccc1O the Potency was “inactive”. In the case of CCC1=C(C)CN(C(=O)NCCc2ccc(S(=O)(=O)NC(=O)NC3CCC(C)CC3)cc2)C1=O (stereo not given), the Potency was “inactive”. For O=C1c2ccccc2C(=O)c2c1ccc(O)c2O, the Potency was “inactive”. In the case of CC(C)=CCC[C@H](C)CCO, the Potency was “inactive”. In the case of Cc1ccc(NC=O)c(C)c1, the Potency was “inactive”. For NC(=O)c1cc[n+](CC2=C(C(=O)[O-])N3C(=O)[C@@H](NC(=O)Cc4cccs4)[C@H]3SC2)cc1, the Potency was “inactive”. With [O-][n+]1ccc(Cl)cc1 the Potency was “inactive”. In the case of COc1ccc(/C=C/S(=O)(=O)NC(=O)c2ccc(C)cc2Cl)cc1, the Potency was “inactive”. With CCC(C(=O)O)c1ccc(N2Cc3ccccc3C2=O)cc1 (stereo not given) the Potency was “inactive”.

From PubChem BioAssay (Tox21)
